Test results published in article PMC4336329 (PLoS ONE, 2015).
Among all 310,000 compounds or so, about 14,000 (4.5%) showed an effect of 50% or more. Effects have a minus sign here. The full list was thinned out, with strong results kept by preference.

Biological target: human ether-à-go-go-related gene (hERG) potassium channel (human, UniProt Q12809)
Test: primary screen, population patch clamp on CHO cells stably expressing hERG; higher = less effect of the substance
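Note: peak tail current of the secondary pulse compared with the same well before compound.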

human ether-à-go-go-related gene (hERG) potassium channel, sequence (Q12809 whole entry, looked up): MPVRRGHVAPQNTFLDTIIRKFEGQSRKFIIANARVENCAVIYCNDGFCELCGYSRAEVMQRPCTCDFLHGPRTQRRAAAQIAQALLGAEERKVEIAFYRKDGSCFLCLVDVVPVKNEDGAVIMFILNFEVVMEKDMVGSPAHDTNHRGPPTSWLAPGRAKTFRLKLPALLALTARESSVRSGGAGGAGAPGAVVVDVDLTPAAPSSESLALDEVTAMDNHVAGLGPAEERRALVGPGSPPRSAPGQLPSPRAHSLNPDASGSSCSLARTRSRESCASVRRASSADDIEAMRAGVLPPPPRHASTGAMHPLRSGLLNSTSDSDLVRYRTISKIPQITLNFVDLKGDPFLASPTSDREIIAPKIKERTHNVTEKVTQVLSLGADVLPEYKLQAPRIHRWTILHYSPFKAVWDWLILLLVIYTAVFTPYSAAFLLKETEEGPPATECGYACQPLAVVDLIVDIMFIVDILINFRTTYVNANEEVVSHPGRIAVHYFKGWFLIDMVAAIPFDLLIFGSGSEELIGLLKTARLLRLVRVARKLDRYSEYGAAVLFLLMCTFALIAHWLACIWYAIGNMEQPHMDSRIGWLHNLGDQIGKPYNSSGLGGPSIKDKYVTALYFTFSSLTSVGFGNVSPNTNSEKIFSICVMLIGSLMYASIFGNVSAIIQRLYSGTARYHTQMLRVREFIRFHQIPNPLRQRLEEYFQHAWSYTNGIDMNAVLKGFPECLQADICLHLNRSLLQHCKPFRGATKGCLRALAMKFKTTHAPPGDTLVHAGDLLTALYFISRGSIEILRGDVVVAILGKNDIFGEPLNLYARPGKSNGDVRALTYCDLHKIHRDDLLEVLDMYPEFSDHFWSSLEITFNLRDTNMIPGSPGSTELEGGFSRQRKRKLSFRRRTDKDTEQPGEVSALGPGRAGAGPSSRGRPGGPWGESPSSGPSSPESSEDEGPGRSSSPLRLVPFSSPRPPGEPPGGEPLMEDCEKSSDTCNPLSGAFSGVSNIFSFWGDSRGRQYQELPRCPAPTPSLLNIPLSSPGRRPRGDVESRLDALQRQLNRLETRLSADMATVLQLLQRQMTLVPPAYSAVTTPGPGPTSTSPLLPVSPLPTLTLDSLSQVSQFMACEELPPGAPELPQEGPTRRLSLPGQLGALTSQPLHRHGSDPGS

| Structure (SMILES) | hERG current change (%, negative = inhibition) at 10uM |
| --- | --- |
| Cc1nn(-c2ccccc2)nc1C(=O)Nc1ccc2[nH]ncc2c1 | 6.02% |
| O=C(CSc1nc2c(c(C(F)(F)F)n1)CCc1ccccc1-2)NCc1ccc(F)cc1 | 14.2% |
| COc1ccc(NC(=O)C2CC(=O)OC2(C)C)cc1 (stereo not drawn) | 3.44% |
| Cc1ccc2cc3cc(C(=O)N4CC(C)CC(C)C4)oc3nc2c1 (stereo not drawn) | 1.38% |
| CCOC(=O)C1CCN(Cc2ccc(O)c(OC)c2)CC1 | -13.7% |
| COc1ccc(Nc2nc(N)c([N+](=O)[O-])c(N3CCN(C)CC3)n2)cc1 | -26.6% |
| CCN(CC)C(=O)CSc1nnc2sc3ccccc3n12 | 14.8% |
| CC1(C)CC(=O)CC(C2(O)C(=O)N(Cc3ccccc3)c3ccccc32)O1 (stereo not drawn) | 7.55% |
| O=[N+]([O-])c1ccc(Nc2ccccn2)c([N+](=O)[O-])c1 | -4.46% |
| CC(C)C[C@H]1CN=C(Nc2ccccc2)N1CCCC1CCCC1 | -65.9% |
| Cc1ccc2oc(C(=O)N(C)Cc3ccc(C)o3)c(C)c2c1 | 10.6% |
| Cc1[nH]n(-c2ccccc2)c(=O)c1-c1ccc(Cl)cc1 | 9.3% |
| COc1ccc(C(Nc2cccc([N+](=O)[O-])c2)P(=O)(OC(C)C)OC(C)C)cc1 (stereo not drawn) | -31.5% |
| Clc1ccc2c(c1)-c1nnc(Br)n1-c1ccccc1S2 | -52.5% |
| CC12CCC(C(=O)Nc3ccccc3)(C/C1=N\O)C2(C)C (stereo not drawn) | 10.9% |
| O=C(COC(=O)C1CCC1)Nc1ccccc1Sc1ccccc1 | 7.34% |
| CN1CCN(C(=O)/C(C#N)=C/c2ccc(F)cc2)CC1.Cl | 6.63% |
| c1ccc(Cc2nnc3sc(-c4ccccn4)nn23)cc1 | -6.6% |
| Cc1ccc(C(=O)NNC(=O)c2cccc(S(=O)(=O)N3CCN(c4ccccc4)CC3)c2)cc1 | -25.4% |
| O=C(CSc1ccc2nnc(-c3ccc(F)cc3)n2n1)NCc1ccco1 | -21.7% |
| COc1ccc(NC(=O)CNCCC2=CCCCC2)cc1 | 7.2% |
| CCOC(=O)C1C(=O)OC2(CCOC(C)(C)C2)C1C(=O)OCC (stereo not drawn) | 5.89% |

| Structure (SMILES) | hERG current change (%, negative = inhibition) at 10uM |
| --- | --- |
| Cc1ccc(CC(=O)N2CCN(S(=O)(=O)c3ccccc3)CC2)cc1C | -55.5% |
| COCCNc1nc(SCC(=O)N2CCN(c3ccccc3OC)CC2)nc2ccccc12 | -88.6% |
| CC(C)Sc1nc2c([nH]1)c(=N)ncn2Cc1ccccc1 | -5.52% |
| COc1cc2c(c(OC)c1OC)-c1c(cc3c(c1OC)OCO3)C1OC2[C@@H](C)[C@H]1C (stereo partly drawn) | -4.76% |
| CCOC(=O)C1CCN(C2CC(=O)N(c3cccc(Cl)c3)C2=O)CC1 (stereo not drawn) | -12% |
| CC(C)(C)C(=O)N1CCN(c2nc3ccc(Br)cc3s2)CC1 | -8.45% |
| Cc1ccc(NC(=O)C(=O)NCCN2CCN(Cc3ccc([N+](=O)[O-])cc3)CC2)cc1 | -72.8% |
| Cc1ccc(C(=O)N2CCN(c3ccccc3)CC2)cc1S(=O)(=O)N1CCCC1 | -31.2% |
| CCOC(=O)C1CCN(Cc2nc(-c3ccc(OC)c(OC)c3)no2)CC1 | 2.83% |
| CCN1CCN(CCNC(=O)c2ccc(/C=C3/Sc4ccccc4N(Cc4cccc(C)c4)C3=O)cc2)CC1 | -22% |
| O=C(Cc1ccc(Br)cc1)OCC(=O)c1ccc2c(c1)OCCO2 | 13.1% |
| Cc1ccc(NC(=O)C(=O)NCc2ccc(/C=N/NC(=O)c3c(C)nc4ccccn34)o2)cc1 | 1.37% |
| COc1ccc(Cl)cc1C(=O)NCC(c1ccco1)N1CCCC1 (stereo not drawn) | -44.5% |
| CN1CCN(S(=O)(=O)c2ccc(NC(=O)c3cccs3)cc2)CC1 | -11.3% |
| CCOc1ccc(CCNC(=O)COC(=O)/C=C/c2ccco2)cc1OCC | 12.9% |
| N#C/C(=C\c1ccc(-c2nc3ccccc3s2)o1)C(N)=O | 5.03% |
| CSc1ccc(CNc2ncc(-c3cccc([N+](=O)[O-])c3)n2C)cc1.O=C(O)C(=O)O | -66.4% |
| O=c1[nH]c(=O)n(C2CCCCCC2)c(O)c1C=NCc1cccnc1 | -9.79% |
| CCCCn1c(SCC(=O)Nc2cccc(C)n2)nnc1-c1ccco1 | -76% |
| O=C(Cn1nc(CNc2ccc(Cl)cc2)[n+]2c1CCCCC2)c1ccc(Br)cc1.[Br-] | -61.6% |
| O=C(Nc1ccc2c(c1)OCO2)C(=O)c1c[nH]c2ccccc12 | 22.3% |
| O=C(c1cccc(Cl)c1)C1CCCN(C(=O)c2ccc3c(c2)OCO3)C1 (stereo not drawn) | -34.1% |

| Structure (SMILES) | hERG current change (%, negative = inhibition) at 10uM |
| --- | --- |
| Cl.O=C(CCN1CCC(c2ccccc2)C1)c1ccc2c(c1)OCCO2 (stereo not drawn) | -56% |
| CC12CCC(=O)N1C(C(=O)OCC(=O)Nc1cc(S(=O)(=O)N3CCCCC3)ccc1Cl)CS2 (stereo not drawn) | -48.2% |
| CCOc1ccc(N(CC(=O)Nc2nccs2)S(=O)(=O)c2c(C)noc2C)cc1 | -5.98% |
| Cc1cc(C(=O)N2CCN(C(=O)c3ccco3)CC2)ccc1[N+](=O)[O-] | -64.7% |
| O=C(Cn1c(=O)c2sccc2n(Cc2ccc([N+](=O)[O-])cc2)c1=O)NCCc1ccccc1 | -49% |
| CCOC(=O)C1=C(C)N=C2SC(C)C(=O)N2C1c1cccc(F)c1 (stereo not drawn) | -3.16% |
| Cc1cc(C(=O)NNC(=O)c2ccc(Cl)cc2)c2ccccc2n1 | 0.225% |
| CSCC[C@H](NC(=O)OC(C)(C)C)c1nnc(SCc2ccc(F)cc2)o1 | -46.2% |
| COc1ccc(CCN(C)C(=S)NC(=O)c2ccc(F)cc2Cl)cc1OC | -20.4% |
| Br.CCC(C)N1Cc2ccccc2C1=N (stereo not drawn) | 2.75% |
| COc1ccc(CNC(=O)c2cc3c(=O)n4ccccc4nc3n(Cc3cccnc3)c2=N)cc1 | -58.6% |
| CC(=O)c1cccc(NC(=O)CSc2nc(=O)n(CCCN3CCOCC3)c3c2CCC3)c1 | -29.1% |
| Cc1c(Cl)c([N+](=O)[O-])nn1CCCC(=O)Nc1ccc(Cl)cc1Cl | -45.1% |
| COc1cc(C(=O)N2CCN(c3ccccc3Cl)CC2)ccc1OCC(=O)N1CCOCC1 | -28.6% |
| COc1ccc(C(CNC(=O)c2cccc(S(=O)(=O)N(C)c3ccccc3)c2)N2CCCC2)cc1 (stereo not drawn) | -60.2% |
| CN(CC(=O)Nc1ccc(F)cc1)C(=O)c1cc(-c2ccco2)nc2ccccc12 | -32.5% |
| NS(=O)(=O)c1cccc(NC(=O)COC(=O)CCc2ccccc2)c1 | 17% |
| O=C(Nc1nccs1)c1cc2sccc2n1Cc1ccc(Cl)cc1 | -2.4% |
| CCOc1cc(CNCCCN2CCOCC2)cc(Br)c1OCc1ccccc1Cl.Cl | -64.9% |
| Cc1nn(Cc2c(Cl)cccc2Cl)c(C)c1N | 9.12% |
| O=C(O)/C=C\C(=O)O.c1ccc(Sc2ccccc2CN2CCCC2)cc1 | -50.7% |
| Cc1cnc(C(=O)Nc2ccc(N3CCN(C(=O)OC(C)(C)C)CC3)cc2)cn1 | 14.1% |

| Structure (SMILES) | hERG current change (%, negative = inhibition) at 10uM |
| --- | --- |
| CCOC(=O)c1cnn(CCOC(=O)c2ccc(F)cc2)c1NC(=O)c1ccc(F)cc1 | -19.4% |
| CN1C[C@H](CNC(=O)OCc2ccccc2)C[C@@H]2c3cccc4c3c(cn4C)C[C@H]21 | -61.9% |
| Cc1ccc2cc(CN(CCCN(C)C)C(=O)NCc3ccccc3)c(=O)[nH]c2c1C | -34.1% |
| c1ccc(N=Nc2ccc3cccccc2-3)cc1 | 8.38% |
| Cl.O=C(CN1C2=NCCN2c2ccccc21)c1ccco1 | -20.7% |
| CN1CCN(C(=O)C2CCCN(S(=O)(=O)c3ccc(Cl)cc3)C2)CC1 (stereo not drawn) | -18.8% |
| COc1c(C)cc(C(=O)C2CCCN(S(=O)(=O)N(C)C)C2)cc1C (stereo not drawn) | -66.5% |
| O=C(NNc1ccccn1)c1ccccc1CC[N+](=O)[O-] | 13.3% |
| O=C(CNC(=O)c1cccs1)NCC(=O)OCc1ccc(F)cc1 | -13.1% |
| O=C(NS(=O)(=O)Oc1ccc(Cl)cc1)OC[C@@H]1CCCN2CCCC[C@H]12 | 28.2% |
| O=C(COC(=O)CNC(=O)c1ccccc1F)NCC(F)(F)F | 9.36% |
| COc1ccc(CN2C(=O)CN=C2Nc2cc(C)ccc2C)cc1.Cl | 1.79% |
| CCOc1cc(/C=N/Nc2nc(N3CCCC3)nc(N3CCCC3)n2)ccc1O | -61.4% |
| CO/N=C(\Cn1ncc(N2CCOCC2)c(Br)c1=O)c1ccc(Cl)cc1 | -19.7% |
| CC1(C)CC(NC(=O)c2ccc3c(c2)OCO3)CC(C)(C)N1 | 4.65% |
| COc1ccc(-n2c(=O)c(CCC(=O)N(C)Cc3cccs3)nc3ccccc32)cc1 | -38.7% |
| CC(C)c1ccc(CN(C(=O)c2cc3ccccc3oc2=O)C2CCS(=O)(=O)C2)cc1 (stereo not drawn) | -62% |
| CCS(=O)(=O)N1CCC(C(=O)NCCCN2CCC(Cc3ccccc3)CC2)CC1 | -65.5% |
| COc1cc(CNc2ccc(N3CCOCC3)cc2)cc(Br)c1OC | -23.4% |
| CC(C(=O)Nc1ccc(Br)cc1C(=O)c1ccccc1)N1CCCCC1 (stereo not drawn) | -24.8% |
| COc1cc2nc(SCC(=O)NCCc3ccccc3)n(Cc3ccco3)c(=O)c2cc1OC | -43.3% |
